This is part of a sample that, as a whole, favours compounds with a hit. Of some 83,000 tested, about 20% had one in any assay.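 How to read the values: 0–100, growth inhibition (40 = 60% inhibited); 0, no net growth; -100 to 0, cell death (-40 = 40% of starting cells died; -100 = all dead).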 A number with no mark means an inactive call. Active and inactive are the calls of the source. How the source made its calls: active means growth percent below 10; inactive means the rest.
Tested on: HL-60(TB) leukemia
Experiment: NCI-60 one-dose screen, 48 h (100 = growth as untreated, 0 = no growth, -100 = all killed)
Conditions: 10 µM unless noted

SMILES | growth
C#CCOc1cccc(Nc2ncc3ncn(C4CCN(C(=O)CCl)C4)c3n2)c1 (centres undefined) | -29% [6.25 µM] (active)
CS(=O)(=O)c1ccc(-c2cnc3ccc(-c4cccc(S(C)(=O)=O)c4)nn23)cc1 | 16.6%
CCC1=C(c2ccc(OC)cc2)C(C)(C)Oc2c1ccc(O)c2CN1CCCC1 | -25.4% (active)
COc1ccc(/C=C2/C(=O)Nc3cc(Cl)c(-c4csc(N)n4)cc32)cc1 | 8.08% (active)
CC(C)OP(=O)(OC(C)C)c1ncc(-c2ccc(C(F)(F)F)cc2)c(NC2CCCCCC2)n1 | -43.9% [33.3 µM] (active)
Cc1[nH]c(C(=O)Nc2ccc(C(N)=O)cc2NC(C)C)c(Cl)c1Cl | 99.7%
O=C(Nc1cccc(-n2ccc3c(NC(=O)c4ccccc4)nccc32)c1)Nc1ccc(Cl)c(C(F)(F)F)c1 | -22.8% (active)
O=C(/C=C/c1ccc(F)cc1)Nc1ncc(Cc2ccc(F)cc2)s1 | -26.6% (active)
CCN1C(=O)C(C)C=C(C)C=C1C (centres undefined) | 94.4%
O=C(COc1ccc(/C=C2\CSc3ccccc3C2=O)cc1)c1ccc(Cl)cc1 | 80%
CCOC(=O)C1C(C(=O)OCC)C2C(=O)C3C(C(=O)OCC)C(C(=O)OCC)C3C(=O)C12 (centres undefined) | 96.7%
Cc1ccc(-n2nc3c(c(C#N)c2=O)CC(c2ccccc2Cl)C([N+](=O)[O-])=C3O)cc1 (centres undefined) | 96%
Cn1ncc(Cl)c1-c1cc(C(=O)N[C@H](CN)Cc2cccc(F)c2)sc1Cl | 12.2%
C/C(=C\c1ccc(OCC(=O)O)c(Cl)c1Cl)[N+](=O)[O-] | 79.8%
COC(=O)c1c2c(c(C)[n+]([O-])c1C)C(=O)C=C(NCc1cccc(OC)c1)C2=O | -37.3% (active)
Clc1ccc2c(c1)NC1(CCSc3ccccc31)n1nccc1-2 (centres undefined) | 97.4%
COC(=O)c1c(-c2ccccc2)csc1NC(=O)c1c(-c2ccccc2)noc1C | 28.3%
Cc1c(C(=O)O)nnn1-c1nccs1 | 95.5%
O=S(=O)(O)c1cccc2cccnc12 | 94%
Oc1ccc(N=Cc2ccc(OCc3ccccc3)cc2)cc1 | 104%
CC(CCC(=O)O)(NC(=O)c1ccc([N+](=O)[O-])cc1)C(=O)O (centres undefined) | 94.9%
COc1ccc(N2CCC(=S)NC2=S)cc1 | 99%
CCN1CCN(c2ccc(Nc3ncnc4c3nnn4CCc3cc(OC)cc(OC)c3)cc2)CC1 | 87.8%
COc1ccc(-c2cc(-c3cc(OC)ccc3OC)nc(SCC(C)=O)c2C#N)cc1 | 86.3%
CS(=O)(=O)c1nsc(N)n1 | 105%
CCSc1ncc(Br)c(Sc2nc(N)nc3nc[nH]c23)n1 | 87.8%
Cn1cnc([N+](=O)[O-])c1/C=C1\Oc2ccc(Cl)cc2C1=O | 60%
COc1c(O)cc2oc3cc(O)c(CC=C(C)C)c(O)c3c(=O)c2c1CC=C(C)C | 65.9%
CC(C)CCC[C@@H](C)[C@H]1CC[C@H]2[C@@H](Nc3ccc(O)cc3)CCC[C@]12C | 39.2%
